These compounds were tested against Tyrosine-protein kinase JAK2 (Homo sapiens) (UniProt O60674). Conditions: at 1 µM.
Chain of Tyrosine-protein kinase JAK2 (Homo sapiens) (O60674 whole entry): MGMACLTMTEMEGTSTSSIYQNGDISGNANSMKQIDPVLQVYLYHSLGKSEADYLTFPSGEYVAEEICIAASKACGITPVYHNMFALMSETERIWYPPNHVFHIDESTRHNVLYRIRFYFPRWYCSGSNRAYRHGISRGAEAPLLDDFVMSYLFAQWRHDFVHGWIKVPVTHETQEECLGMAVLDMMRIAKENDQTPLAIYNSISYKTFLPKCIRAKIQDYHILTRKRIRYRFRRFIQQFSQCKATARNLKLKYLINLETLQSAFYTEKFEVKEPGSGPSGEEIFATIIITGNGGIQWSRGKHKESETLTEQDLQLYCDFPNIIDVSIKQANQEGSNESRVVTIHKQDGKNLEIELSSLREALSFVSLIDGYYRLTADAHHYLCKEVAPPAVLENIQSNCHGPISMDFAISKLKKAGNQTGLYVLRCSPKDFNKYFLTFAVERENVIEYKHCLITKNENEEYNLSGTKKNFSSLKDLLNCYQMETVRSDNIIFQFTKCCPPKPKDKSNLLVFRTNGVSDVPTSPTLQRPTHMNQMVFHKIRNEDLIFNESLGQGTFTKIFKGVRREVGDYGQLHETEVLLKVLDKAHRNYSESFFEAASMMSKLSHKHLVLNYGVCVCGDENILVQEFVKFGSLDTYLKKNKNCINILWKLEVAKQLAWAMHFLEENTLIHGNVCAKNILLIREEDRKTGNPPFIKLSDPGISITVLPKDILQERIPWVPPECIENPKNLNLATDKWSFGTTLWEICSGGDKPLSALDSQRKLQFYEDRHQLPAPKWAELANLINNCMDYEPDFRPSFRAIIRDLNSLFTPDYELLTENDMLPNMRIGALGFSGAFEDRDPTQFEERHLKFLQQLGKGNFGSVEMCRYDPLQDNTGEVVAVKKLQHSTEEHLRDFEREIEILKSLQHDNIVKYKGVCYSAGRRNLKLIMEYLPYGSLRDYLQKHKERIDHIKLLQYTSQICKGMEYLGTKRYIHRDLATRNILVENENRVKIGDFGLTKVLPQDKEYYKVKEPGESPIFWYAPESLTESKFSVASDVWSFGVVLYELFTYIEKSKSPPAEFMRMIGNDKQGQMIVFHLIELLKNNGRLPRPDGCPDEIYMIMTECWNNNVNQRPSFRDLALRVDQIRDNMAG
With Cn1cc(/C=C2\C(=O)Nc3ccc(S(N)(=O)=O)cc32)c2ccccc21 the residual activity was 53%.
Work on COc1cc2ncnc(Nc3ccc(Oc4ccccc4)cc3)c2cc1OC yielded a residual activity of 118%.
For O=c1cc(-c2cccc3c2Sc2ccccc2S3)oc(N2CCOCC2)c1, the residual activity was 98%.
Oc1ccc(-c2nc(-c3ccc(F)cc3)c(-c3ccncc3)[nH]2)cc1 showed a residual activity of 101%.
Compound O=C1c2ccccc2-[n+]2ccc3c([nH]c4ccccc43)c21 has a residual activity of 95%.
Work on Nc1nc(Nc2ccc(S(N)(=O)=O)cc2)nn1C(=S)Nc1c(F)cccc1F yielded a residual activity of 2%.
Compound N#C/C(=C(\N)Sc1ccc(N)cc1)c1ccccc1C(F)(F)F has a residual activity of 99%.
With CN(C)CCCn1cc(C2=C(c3c[nH]c4ccccc34)C(=O)NC2=O)c2ccccc21 the residual activity was 121%.
For c1ccc(-c2n[nH]cc2-c2ccnc3ccccc23)nc1, the residual activity was 94%.
Work on CC(=O)c1ccc(N2CCOCC2)cc1O yielded a residual activity of 102%.
CO[C@@H]1[C@H](N(C)C(=O)c2ccccc2)C[C@H]2O[C@]1(C)n1c3ccccc3c3c4c(c5c6ccccc6n2c5c31)C(=O)NC4 showed a residual activity of 7%.
Work on O=C(Nc1cccc(Nc2nccc(Nc3cccc(C(F)(F)F)c3)n2)c1)C1CC1 yielded a residual activity of 19%.
N#Cc1cnc2cnc(NCc3cccnc3)cc2c1Nc1ccc(F)c(Cl)c1 gave a residual activity of 96%.
Compound CC(=O)O/N=C1\C(=C2\C(=O)Nc3cc(Br)ccc32)Nc2ccccc21 has a residual activity of 103%.
For Cn1cnc2cc3c(Nc4cccc(Br)c4)ncnc3cc21, the residual activity was 111%.
CCC(=O)Nc1ccc2ncnc(Nc3cccc(Br)c3)c2c1 showed a residual activity of 89%.
With O=c1c2ccccc2[nH]c(=S)n1CCN1CCC(=C(c2ccc(F)cc2)c2ccc(F)cc2)CC1 the residual activity was 122%.
Compound CC[n+]1c(/C=C/N(C)c2ccccc2)n(-c2ccccc2)c2ccc(-c3nc4ccccc4s3)cc21 has a residual activity of 121%.
Work on O=Nc1c(-c2c(O)[nH]c3ccccc23)[nH]c2ccccc12 yielded a residual activity of 92%.
With CC#CC(=O)Nc1cc2c(Nc3ccc(F)c(Cl)c3)ncnc2cn1 the residual activity was 96%.
Work on O=[N+]([O-])c1ccc(-c2nc(-c3ccc(F)cc3)c(-c3ccncc3)[nH]2)cc1 yielded a residual activity of 99%.
Compound Cc1cc2ncc(-c3ccccc3)nc2cc1C has a residual activity of 101%.
With O=C(O)c1ccc2c3c1cccc3c(=O)n1c3ccccc3nc21 the residual activity was 100%.
In the case of CCN(CC)C(=O)c1ccc(Nc2nc(OCC3CCCCC3)c3nc[nH]c3n2)cc1, the residual activity is reported as 3%.
O=C1Nc2ccc(Br)cc2/C1=C\c1cc2c([nH]1)CCCC2 gave a residual activity of 105%.
In the case of Cc1cc(Nc2nc(-c3ccccc3)nc3ccccc23)n[nH]1, the residual activity is reported as 14%.
In the case of Oc1ccc(Nc2nc(-c3ccc(Cl)cc3)cs2)cc1, the residual activity is reported as 106%.
For c1ccc2c(-c3ccncc3)c[nH]c2c1, the residual activity was 97%.

What follows are compounds tested against Tyrosine-protein kinase JAK2 (Homo sapiens) (UniProt O60674). Conditions: at 10 µM.
With Cn1cc(/C=C2\C(=O)Nc3ccc(S(N)(=O)=O)cc32)c2ccccc21 the residual activity was 21%.
With COc1cc2ncnc(Nc3ccc(Oc4ccccc4)cc3)c2cc1OC the residual activity was 148%.
With O=c1cc(-c2cccc3c2Sc2ccccc2S3)oc(N2CCOCC2)c1 the residual activity was 111%.
Oc1ccc(-c2nc(-c3ccc(F)cc3)c(-c3ccncc3)[nH]2)cc1 gave a residual activity of 112%.
With O=C1c2ccccc2-[n+]2ccc3c([nH]c4ccccc43)c21 the residual activity was 101%.
With Nc1nc(Nc2ccc(S(N)(=O)=O)cc2)nn1C(=S)Nc1c(F)cccc1F the residual activity was 0%.
Work on N#C/C(=C(\N)Sc1ccc(N)cc1)c1ccccc1C(F)(F)F yielded a residual activity of 98%.
CN(C)CCCn1cc(C2=C(c3c[nH]c4ccccc34)C(=O)NC2=O)c2ccccc21 was tested, and the residual activity was 90%.
c1ccc(-c2n[nH]cc2-c2ccnc3ccccc23)nc1 was tested, and the residual activity was 109%.
Compound CC(=O)c1ccc(N2CCOCC2)cc1O has a residual activity of 96%.
With CO[C@@H]1[C@H](N(C)C(=O)c2ccccc2)C[C@H]2O[C@]1(C)n1c3ccccc3c3c4c(c5c6ccccc6n2c5c31)C(=O)NC4 the residual activity was 2%.
O=C(Nc1cccc(Nc2nccc(Nc3cccc(C(F)(F)F)c3)n2)c1)C1CC1 gave a residual activity of 29%.
In the case of N#Cc1cnc2cnc(NCc3cccnc3)cc2c1Nc1ccc(F)c(Cl)c1, the residual activity is reported as 94%.
Work on CC(=O)O/N=C1\C(=C2\C(=O)Nc3cc(Br)ccc32)Nc2ccccc21 yielded a residual activity of 71%.
For Cn1cnc2cc3c(Nc4cccc(Br)c4)ncnc3cc21, the residual activity was 99%.
Compound CCC(=O)Nc1ccc2ncnc(Nc3cccc(Br)c3)c2c1 has a residual activity of 107%.
O=c1c2ccccc2[nH]c(=S)n1CCN1CCC(=C(c2ccc(F)cc2)c2ccc(F)cc2)CC1 showed a residual activity of 102%.
CC[n+]1c(/C=C/N(C)c2ccccc2)n(-c2ccccc2)c2ccc(-c3nc4ccccc4s3)cc21 gave a residual activity of 150%.
O=Nc1c(-c2c(O)[nH]c3ccccc23)[nH]c2ccccc12 showed a residual activity of 11%.
In the case of CC#CC(=O)Nc1cc2c(Nc3ccc(F)c(Cl)c3)ncnc2cn1, the residual activity is reported as 97%.
O=[N+]([O-])c1ccc(-c2nc(-c3ccc(F)cc3)c(-c3ccncc3)[nH]2)cc1 was tested, and the residual activity was 101%.
In the case of O=C(O)c1ccc2c3c1cccc3c(=O)n1c3ccccc3nc21, the residual activity is reported as 40%.
CCN(CC)C(=O)c1ccc(Nc2nc(OCC3CCCCC3)c3nc[nH]c3n2)cc1 gave a residual activity of -1%.
O=C1Nc2ccc(Br)cc2/C1=C\c1cc2c([nH]1)CCCC2 gave a residual activity of 99%.
With Cc1cc(Nc2nc(-c3ccccc3)nc3ccccc23)n[nH]1 the residual activity was 1%.
Oc1ccc(Nc2nc(-c3ccc(Cl)cc3)cs2)cc1 showed a residual activity of 97%.
c1ccc2c(-c3ccncc3)c[nH]c2c1 showed a residual activity of 101%.
